Source: PubChem (several laboratories)
Hits are enriched below; roughly 4.5% of the tested compounds scored in any of these assays.
GRIN3A LBD mod: modulators (binders) of human NR3A ligand-binding domain. NR3A LBD differential scanning fluorimetry, Tm shift; 0% = protein alone, 100% = glycine-bound protein. Tm shift relative to glycine control, % at 25 µM. 340,000 tested, 2.5% active. AID 1259313;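 active = melting temperature shift of at least 10% of the positive control shift, at one fixed dose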
Rpn11 inh: blocks the human proteasome subunit Rpn11; human 26S proteasome, Ub4-pepOG fluorescence polarization; 20S core pre-blocked with epoxomicin; O00487; inhibition, % at 20 µM; 360,000 tested, 0.59% active;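 active = inhibition at 20 µM, scaled to each plate's controls, above about 33%, limit read from the data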
Target sequence (O00487 whole entry, looked up): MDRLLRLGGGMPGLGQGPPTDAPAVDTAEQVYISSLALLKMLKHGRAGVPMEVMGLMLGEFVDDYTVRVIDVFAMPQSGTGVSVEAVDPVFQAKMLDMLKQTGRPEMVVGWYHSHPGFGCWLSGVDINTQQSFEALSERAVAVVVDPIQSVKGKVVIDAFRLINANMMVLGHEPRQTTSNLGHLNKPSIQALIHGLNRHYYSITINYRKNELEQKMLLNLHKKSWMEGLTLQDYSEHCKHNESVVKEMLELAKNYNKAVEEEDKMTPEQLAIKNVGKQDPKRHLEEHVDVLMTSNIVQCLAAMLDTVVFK
TPT1 inhibitor: C. albicans TPT1 enzyme inhibition; recombinant caTPT1, FP RNA substrate dephosphorylation; inhibition, % at 5 µM; 300,000 tested, 0.81% active;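 active = inhibition above the mean of all tested compounds plus 3 SD, set per screening campaign, cut at about 24% in these data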
EBNA-1 inhibitor: blocks EBNA-1 binding to DNA. EBNA-1 DNA binding, fluorescence polarization. inhibition, % at 14.8 µM. 300,000 tested, 0.34% active; in the data active = inhibition above about 28%
ZTA counter: ZTA (EBV) inhibition in EBNA-1 counter-screen. inhibition, % at 11 µM. P03206. ZTA-DNA binding, fluorescence polarization. 320,000 tested, 0.15% active. AID 2234; in the data active = inhibition above about 33%
Target sequence (P03206 whole entry, looked up): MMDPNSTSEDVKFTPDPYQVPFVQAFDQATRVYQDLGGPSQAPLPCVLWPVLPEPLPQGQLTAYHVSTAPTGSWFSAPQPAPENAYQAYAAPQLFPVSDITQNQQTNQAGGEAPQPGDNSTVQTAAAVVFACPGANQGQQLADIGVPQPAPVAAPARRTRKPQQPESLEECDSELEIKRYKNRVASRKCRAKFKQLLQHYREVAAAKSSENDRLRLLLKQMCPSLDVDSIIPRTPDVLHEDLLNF
dFosB act-1: mouse delta FosB homodimer activation; purified delta FosB, TAMRA-CDK5 oligo fluorescence polarization; percent of positive-control signal above neutral wells; AID 493131; P13346; activation, % at 25 µM; 340,000 tested, 0.99% active;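 active = mean activation above about 17%, with every replicate also reaching it, limit read from the data, passing the limit was not always enough; inconclusive = only one of the two conditions met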
dFosB act-2: enhances mouse delta FosB homodimer binding to DNA | shares compounds with dFosB act-1 | purified delta FosB, TAMRA-CDK5 oligo fluorescence polarization; normalised: neutral wells 0, positive control 100 | activation, % at 24.9 µM | 2,400 tested, under 10 active | AID 588690;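 active = highest replicate activation at or above 34% and every replicate reaching that threshold; inconclusive = meets only one of the two criteria; inactive = meets neither criterion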;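 note: higher polarization means more probe DNA bound by delta FosB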
Rpn11 inh conf: Rpn11 inhibition confirmation, single concentration | shares compounds with Rpn11 inh | purified human 26S proteasome, Ub4-pepOG fluorescence polarization; proteasome pretreated with epoxomicin | inhibition, % at 20 µM | 1,900 tested, 29% active | AID 602318
MMP-2 inh: MMP-2 (human) inhibition counter-screen; 1,900 tested, 4% active; recombinant MMP-2, FRET peptide cleavage fluorescence; AID 602330; shares compounds with Rpn11 inh; inhibition, % at 20 µM;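 note: human MMP-2 activated beforehand with APMA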
Thrombin inh: counter-screen for RPN11 inhibitors: inhibition of bovine thrombin | shares compounds with Rpn11 inh | bovine thrombin cleavage of Ub4-pepOG, fluorescence polarization | inhibition, % at 20 µM | 1,900 tested, 13% active | AID 602333;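 active = mean inhibition at least 40% at 20 µM, or signal 3 deviations below plate average, so some actives read negative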
A number is an active result; i = inactive; ? = inconclusive; nt = no result given. Cut-off read from the data, not from the text of the source, unless noted: active = inhibition above about 40%; inactive = the rest.

SMILES	GRIN3A LBD mod	Rpn11 inh	TPT1 inhibitor	EBNA-1 inhibitor	ZTA counter	dFosB act-1	Rpn11 inh conf	MMP-2 inh	Thrombin inh	others
Cc1ccc(-n2nc3c(N4CCC(C(=O)N5CCCCCC5)CC4)nnc(C)c3c2C)cc1	i	i	i	i	i	i	nt	nt	nt
CC(=O)Nc1ccc(S(=O)(=O)NCCc2cn3nc(C)c(C)nc3n2)cc1	i	i	i	i	i	i	nt	nt	nt
N/C(=N\OC(=O)COc1ccc(Cl)cc1)c1cccnc1	i	i	i	i	i	i	nt	nt	nt
O=C(Nc1cccc(C(F)(F)F)c1)C(SCCO)c1ccccc1 (stereo unspecified)	i	i	i	i	i	i	nt	nt	nt
CCCCCCCC(=O)Nc1ccc(C(=O)N/N=C/c2cccc([N+](=O)[O-])c2)cc1	i	37.5	i	i	i	19.8	i	i	i	dFosB act-2=i
c1ccc(Cn2c(SCc3nc4ccccc4s3)nnc2-c2ccco2)cc1	i	74.5	i	i	i	i	i	i	i
CN(C(=O)c1ccccc1C(=O)OCC(=O)Nc1ccc(S(N)(=O)=O)cc1)c1ccccc1	i	i	i	i	i	i	nt	nt	nt
COC(C(=O)Nc1ccc(S(=O)(=O)Nc2cccc3ccccc23)cc1)c1ccccc1 (stereo unspecified)	i	i	i	i	i	i	nt	nt	nt
CCc1ccc(CNC(=O)C2CCCN(c3nnc(C)c4c(C)n(-c5ccccc5)nc34)C2)cc1 (stereo unspecified)	i	60.5	i	i	i	30.9	i	i	i	dFosB act-2=?
O=C(CCCOc1ccccc1)Nc1ccc(S(=O)(=O)Nc2ccccn2)cc1	i	i	i	i	i	i	nt	nt	nt
O=C(O)c1ccc(/C=C/c2ccc3cccc(O)c3n2)cc1	i	i	nt	nt	nt	i	nt	nt	nt
CC(OC(=O)c1ccc2c(c1)NC(=O)CS2)C(=O)c1ccc(F)cc1 (stereo unspecified)	i	i	nt	nt	nt	i	nt	nt	nt
CC(=O)Nc1ccc(S(=O)(=O)NCC2CCC(C(=O)NCCC3=CCCCC3)CC2)cc1 (stereo unspecified)	i	i	i	i	i	63	nt	nt	nt	dFosB act-2=i
COC(=O)c1sccc1NC(=O)c1cc(OC)cc(OC)c1	i	i	i	i	i	i	nt	nt	nt
Cc1cccc(C)c1NC(=O)CN(C)C(=O)c1cccc(-n2cccc2)c1	i	i	i	i	i	i	nt	nt	nt
COc1ccc(-n2nc3c(N4CCC(C(=O)NCc5cccc(C)c5)CC4)nnc(C)c3c2C)cc1	i	71.4	i	i	i	?	55.0	i	i
Cc1cccc(C(=O)OCC(=O)N2CCCC2=O)c1[N+](=O)[O-]	i	i	i	i	i	i	nt	nt	nt
COc1ccc(OC)c(/C=N/NC(=O)CSc2cc(C)nc3c(OC)cccc23)c1	i	56.0	i	i	i	37.2	i	i	i	dFosB act-2=i
CC1(C)Oc2ccc(C(=O)NC3CCCC3)cc2N(CC(=O)N2CCOCC2)C1=O	i	75	i	i	i	i	i	i	i
COc1ccc(C(=O)N2CCCCCC2)cc1S(=O)(=O)N1CCOCC1	i	i	i	i	i	i	nt	nt	nt
[O-][n+]1cccc2c(Br)cc(Br)c(O)c21	i	53	i	i	i	i	i	i	i
O=C1c2cccc3cccc(c23)C(=O)N1c1ccc2ncccc2c1	i	136.5	i	i	i	36.1	41.4	i	i	dFosB act-2=i
Cc1c(C(=O)OCC(=O)NC(C)c2ccccc2)oc2ccccc12 (stereo unspecified)	i	i	i	i	i	19.5	nt	nt	nt	dFosB act-2=i
CN(C)C(=O)CCSc1nnc(-c2ccco2)o1	i	32	i	i	i	i	i	i	i
CCOc1ccc2nc(SCC(=O)c3ccc(C)s3)sc2c1	i	i	i	i	i	i	nt	nt	nt
SMILES	GRIN3A LBD mod	Rpn11 inh	TPT1 inhibitor	EBNA-1 inhibitor	ZTA counter	dFosB act-1	Rpn11 inh conf	MMP-2 inh	Thrombin inh	others
CCOCCCNC(=O)N[C@@H](Cc1ccccc1)C(=O)OC	i	58	i	i	i	i	i	i	i
CCn1c(SCC(=O)Nc2nccs2)nnc1-c1cc2cccc(OC)c2o1	i	i	nt	nt	nt	i	nt	nt	nt
Cc1ccnc2c1ccc1c(C)ccnc12	i	46	nt	nt	i	i	i	i	i
O=C1CCCN1Cc1ccccc1	i	i	i	i	i	i	nt	nt	nt
CCN(Cc1ccncc1)C(=O)c1cccc(S(=O)(=O)N2CCCCC2)c1	i	i	nt	nt	nt	i	nt	nt	nt
O=C(Nc1cccnc1)c1cccc(-c2cc3ccccc3oc2=O)c1	i	133.8	i	i	i	46.2	115.2	i	i	dFosB act-2=i
O=C1N(Cc2cccc(Cl)c2)C[C@@H]2C[C@@H](c3cccc4cccnc34)N3CCC[C@@]123	i	65	i	i	i	i	i	i	i
O=C(COc1ccc2c3c(c(=O)oc2c1)CCC3)Nc1ccc(CCO)cc1	i	45	i	i	i	i	i	i	i
CCn1c(=O)cc(OCC(=O)NCCCN2CCCC2=O)c2ccccc21	i	i	i	i	i	i	nt	nt	nt
Cc1cccc(N(C)C(=O)c2cnn(-c3ccccc3)c2C)c1	i	i	i	i	i	i	nt	nt	nt
O=C(CSc1ncnc2c1oc1ccccc12)Nc1nccs1	i	i	i	i	i	i	nt	nt	nt
Cc1ccc(O)c(C(=O)c2cnn(C(=O)COc3ccc(Cl)cc3)c2)c1	i	76.8	i	i	i	i	i	i	i
Cc1cccc(NC(=O)c2cc3c(=O)n4ccccc4nc3s2)c1	i	95.1	i	i	i	16.3	i	i	i	dFosB act-2=i
COc1ccc(CNC(=O)C2CCC(CNC(=O)[C@@H]3Cc4ccccc4CN3)CC2)cc1 (stereo partly specified)	i	i	i	i	i	i	nt	nt	nt
CN1CCN(CCCNC(=O)c2ccc(/C=C3\Oc4ccccc4N(Cc4ccccc4F)C3=O)cc2)CC1	i	i	i	i	i	i	nt	nt	nt
O=C(Nc1nc(-c2ccc(F)c(F)c2)cs1)Nc1ccc(F)cc1F	i	56.5	i	i	i	?	78.8	i	i
Oc1ccc(-c2sc(Nc3ccccc3)n[n+]2-c2ccc(F)cc2)cc1	i	i	i	i	i	i	nt	nt	nt
CN(CC(=O)Nc1ccc(Cl)c(C(F)(F)F)c1)C(=O)c1cc(=O)c2ccccc2o1	i	i	nt	nt	i	33	nt	nt	nt	dFosB act-2=i
CC(C)(C)c1ccc(N=C2SCC(=O)N2Cc2cccs2)cc1	i	i	i	i	i	i	nt	nt	nt
COc1ccc(Nc2nc(-c3c[nH]c4ccccc34)cs2)cc1	i	48.2	i	i	i	i	i	i	i
COc1cccc(N2CC(C(=O)Nc3nnc(SCCN4CCOCC4)s3)CC2=O)c1 (stereo unspecified)	i	52	i	i	i	i	i	i	i
